Data reported in PubChem BioAssay.
Active and inactive are the calls of the source.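 Rule for the calls: active = inhibition above 20% together with a positive visual image hit; inconclusive = visual image hit but inhibition not above 20%; inactive = no visual image hit.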

Assay: inhibitors of TNFa-induced NFkB p65 translocation, primary screen, imaging, HUVEC, MLSMR starter and 10KST1 sets (AID 438);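 note: compound added about 3h40 before a 20 min TNFalpha stimulation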;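 for inhibition: signal is the nuclear over cytoplasmic p65 intensity ratio per well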
Details: HUVEC TNFa-induced p65 nuclear translocation; cell count: measured here: nuclei count (cytotoxicity indicator), at 2.08 µM; inhibition: at 2 µM, stronger effect = higher value, 0% TNFa-plus-vehicle, 100% no-TNFa wells

Row | SMILES | inhibition | cell count
1 | CCCCOc1ccc(-c2nnn(C(C)(C)C(=O)OC)n2)cc1 | -6.3% (inactive) | 602
2 | O=c1c2nnn(Cc3ccc(Cl)cc3)c2ncn1Cc1ccc(F)cc1 | -7.9% (inactive) | 608
3 | COc1cc(C2C(C#N)=C(N)OC3=C2C(=O)CC(C)(C)C3)ccc1OC(=O)N1CCOCC1 (stereo not given) | -36.6% (inactive) | 482
4 | CCOC(=O)c1[nH]c(C)c(C(=O)Nc2ccc(C)cc2C)c1C | 5.8% (inactive) | 505
5 | Cn1cccc1Cc1nnc(SCC(N)=O)n1-c1ccc(F)cc1 | 4.6% (inactive) | 845
6 | COc1cccc(OCCn2ccnc2)c1 | -6.6% (inactive) | 305
7 | COc1ccc(CCNC(=O)c2cc(C(C)C)on2)cc1OC | 9.2% (inactive) | 825
8 | CC(CN1CCCCC1)OC(=O)c1ccc2c(c1)OCO2 (stereo not given) | 4.9% (inactive) | 639
9 | COc1ccc(NC(=O)c2oc3ccc(S(=O)(=O)N4CCC5(CC4)OCCO5)cc3c2C)cc1 | -4.4% (inactive) | 209
10 | CC1CCc2c(sc3c2C2=NS(=O)(=O)CCN2C=N3)C1 (stereo not given) | 2.9% (inactive) | 188
11 | COc1ccc(/C=N/n2cnnc2SCc2ccc(OC)cc2)cc1 | 3.1% (inactive) | 378
12 | CCn1c(CCNC(=O)c2cccs2)nnc1SCC(=O)c1ccc(OC)cc1 | 0.8% (inactive) | 263
13 | Cc1ccc2c(c1)C(N1CCCC1=O)CC(c1ccco1)N2 (stereo not given) | 0% (inactive) | 343
14 | Cc1sc2nc(SCC(=O)Nc3c(C)n(C)n(-c4ccccc4)c3=O)n(C)c(=O)c2c1C | -8.3% (inactive) | 556
15 | COCCN(CCOC)C(=O)c1sc2nc(-c3ccccc3)cn2c1C | -10.7% (inactive) | 752
16 | CCc1ccccc1NC(=O)C(CC)Sc1nc2cc3c(cc2c(=O)n1Cc1ccco1)OCO3 (stereo not given) | 9.8% (inactive) | 486
17 | CCc1c(C(=O)Nc2ncn(Cc3cccc(C)c3)n2)csc1C | 1.2% (inactive) | 630
18 | CCC(=O)N1CCN(c2nc(-c3ccccc3)c3c(c2C#N)CCCC3)CC1 | 6.3% (inactive) | 501
19 | COc1ccc(S(=O)(=O)N(C)CC(=O)N2CCCCC2)cc1Cl | -15.7% (inactive) | 173
20 | CN(CC(=O)N1CCCCC1)S(=O)(=O)c1cccc2cccnc12 | 4.3% (inactive) | 792

Row | SMILES | inhibition | cell count
21 | CS(=O)(=O)N(CC(=O)Nc1cccc(F)c1)Cc1ccccc1 | -0.2% (inactive) | 381
22 | O=S(=O)(c1cccc(S(=O)(=O)N2CCC(N3CCCCC3)CC2)c1)N1CCOCC1 | -4.8% (inactive) | 725
23 | Cc1ccc(-c2nc3cc(N)ccc3o2)cc1 | 1.1% (inactive) | 463
24 | COc1ccc(OC)c(C(=O)CSc2nc3ncccc3[nH]2)c1 | 9.5% (inactive) | 238
25 | O=C1c2ccccc2C(Nc2ccc3c(c2)OCO3)N1Cc1ccc2c(c1)OCO2 (stereo not given) | -8.5% (inactive) | 529
26 | COc1ccc(-c2nc(C)c(C(C)=O)n2O)cc1OC | 2.7% (inactive) | 385
27 | CCOc1ccc(N(CC(=O)Nc2ccc(F)c(F)c2)S(=O)(=O)c2c(C)noc2C)cc1 | -0.6% (inactive) | 758
28 | CC(=O)Nc1ccc(NS(=O)(=O)c2ccc(Cl)c(C(=O)O)c2)cc1 | -3.9% (inactive) | 688
29 | CC(=O)c1cccc(NC(=O)CCNS(=O)(=O)c2cccc3nsnc23)c1 | -3.5% (inactive) | 439
30 | CCOc1ccccc1-n1nnnc1SCC(=O)Nc1cc2oc3ccccc3c2cc1OC | -2.9% (inactive) | 374
31 | COc1cccc(NC(=O)CSc2nnc(Cc3cccn3C)n2-c2ccc(F)cc2)c1 | -3.3% (inactive) | 567
32 | CCN1CCN(c2nc(C)nc3c2sc(=S)n3C)CC1 | -4.8% (inactive) | 640
33 | CCCc1[nH]nc2c1C(c1cn[nH]c1-c1ccc(F)cc1)C(C#N)=C(N)O2 (stereo not given) | -8.3% (inactive) | 438
34 | COC(=O)c1sc(N)c(C(=O)OC)c1COC(=O)C1CC(=O)N(Cc2ccco2)C1 (stereo not given) | -1.9% (inactive) | 303
35 | COC(=O)CCC(NC(=O)c1cc(-c2ccc3c(c2)OCCO3)oc1C)C(=O)OC (stereo not given) | 20% (active) | 320
36 | CSc1cccc(NC(=O)CN(C)S(=O)(=O)c2ccccc2)c1 | 4.6% (inactive) | 407
37 | CC(C)c1nnc(NC(=O)Cc2cccs2)s1 | 3.4% (inactive) | 640
38 | COc1ccc(NC(=O)CSc2nc3c(c(=O)n2-c2ccc(F)cc2)SCC3)c(OC)c1 | 0.6% (inactive) | 339
39 | CC(C)(CO)NC(=O)CCCOc1ccc(Cl)cc1Cl | -4.9% (inactive) | 397
40 | Cc1cc(C)n(-c2ccc(N3CCOCC3)nn2)n1 | -5.2% (inactive) | 610
